Measured values taken from the supplement of paper PMC10037445.
Whole data set: some 2,900 compounds, median “NF-kB SEAP reporter activity, fold change vs agonist alone” near 0.99, cut for the highest 2% near 2.6. The sample holds the highest values, similar compounds and a random draw of the others, so the mix is not that of the screen.

Columns and labels:
RAW-Dual [1] = assay: NF-kB SEAP reporter activity, fold change vs agonist alone; cytotoxicity flag (confluency mask): not cytotoxic; higher = enhanced NF-kB activity
How it was run: (§1)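 Library stock was pin-tooled at 50 nL into 384-well plates of RAW-Dual macrophages (50,000 cells/well, DMEM), followed 1 h later by a PRR agonist, and the cells were kept at 37 °C, 5% CO2. Supernatant collected after 20 hours was read for IRF by QuantiLuc luminescence and for NF-κB by QuantiBlue absorbance at 620 nm. Reporter activity is fold change over agonist-alone wells, and a well counted as cytotoxic when its IncuCyte confluency was below 70% of agonist controls in both mask sets.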

RAW-Dual [2] = assay: NF-kB SEAP reporter activity, fold change vs agonist alone; higher = enhanced NF-kB activity; details: library stock concentration (final ~1000-fold dilution): 10 mM
How it was run: as §1

RAW-Dual [3] = assay: NF-kB SEAP reporter activity, fold change vs agonist alone; cytotoxicity flag (confluency mask): cytotoxic (confluency <70% of control); higher = enhanced NF-kB activity
How it was run: as §1

[4] = agonist: ODN 1826 (TLR9) 0.5 ug/mL
[5] = agonist: Pam2CSK4 (TLR2/6) 0.1 ug/mL
[6] = agonist: Pam3CSK4 (TLR2/1) 0.1 ug/mL
[7] = cytotoxicity flag (confluency mask): not cytotoxic, agonist: Imiquimod (TLR7) […]
[8] = cytotoxicity flag (confluency mask): not cytotoxic, agonist: MPLA (TLR4) […]

Cc1n[nH]c2ncc(C(=O)N3CCCC3c3ccc(Cl)cc3)cc12 (centres undefined) (library stock concentration (final ~1000-fold dilution): 10 mM)
NF-kB SEAP reporter activity (RAW-Dual [1]; agonist: LPS (TLR4) 0.1 ug/mL): 2.51
NF-kB SEAP reporter activity (RAW-Dual [1]; [4]): 2.07
NF-kB SEAP reporter activity (RAW-Dual [1]; [5]): 1.61
NF-kB SEAP reporter activity (RAW-Dual [1]; [6]): 2.59

Cc1n[nH]c2ncc(C(=O)N3CCCC3c3ccc(Cl)cc3)cc12 (centres undefined)
NF-kB SEAP reporter activity (RAW-Dual [2]; [7]): 1.44
NF-kB SEAP reporter activity (RAW-Dual [2]; [8]): 1.77

COC(=O)NC(C(=O)N1CCCC1c1ncc(-c2ccc(-c3ccc(-c4cnc(C5CCCN5C(=O)C(NC(=O)OC)C(C)C)[nH]4)cc3)cc2)[nH]1)C(C)C (centres undefined)
NF-kB SEAP reporter activity (RAW-Dual [2]; [7]): 1.24
NF-kB SEAP reporter activity (RAW-Dual [2]; [8]): 1.31

COC(=O)NC(C(=O)N1CCCC1c1ncc(-c2ccc(-c3ccc(-c4cnc(C5CCCN5C(=O)C(NC(=O)OC)C(C)C)[nH]4)cc3)cc2)[nH]1)C(C)C (centres undefined) (library stock concentration (final ~1000-fold dilution): 10 mM)
NF-kB SEAP reporter activity (RAW-Dual [1]; agonist: LPS (TLR4) 0.1 ug/mL): 1.88
NF-kB SEAP reporter activity (RAW-Dual [1]; [4]): 0.935
NF-kB SEAP reporter activity (RAW-Dual [1]; [5]): 0.867
NF-kB SEAP reporter activity (RAW-Dual [1]; [6]): 0.8

Cn1ncc(Cl)c1-c1cc(C(=O)NC(CN)Cc2cccc(F)c2)sc1Cl (centres undefined)
NF-kB SEAP reporter activity (RAW-Dual [2]; [7]): 1.39
NF-kB SEAP reporter activity (RAW-Dual [2]; [8]): 1.77

Cn1ncc(Cl)c1-c1cc(C(=O)NC(CN)Cc2cccc(F)c2)sc1Cl (centres undefined) (library stock concentration (final ~1000-fold dilution): 10 mM)
NF-kB SEAP reporter activity (RAW-Dual [1]; agonist: LPS (TLR4) 0.1 ug/mL): 1.53
NF-kB SEAP reporter activity (RAW-Dual [1]; [4]): 1.27
NF-kB SEAP reporter activity (RAW-Dual [1]; [5]): 1
NF-kB SEAP reporter activity (RAW-Dual [1]; [6]): 1.15

CCCC(NC(=O)C1C2CCCC2CN1C(=O)C(NC(=O)C(NC(=O)c1cnccn1)C1CCCCC1)C(C)(C)C)C(=O)C(=O)NC1CC1 (centres undefined)
NF-kB SEAP reporter activity (RAW-Dual [2]; [7]): 0.65
NF-kB SEAP reporter activity (RAW-Dual [2]; [8]): 1.02

CCCC(NC(=O)C1C2CCCC2CN1C(=O)C(NC(=O)C(NC(=O)c1cnccn1)C1CCCCC1)C(C)(C)C)C(=O)C(=O)NC1CC1 (centres undefined) (library stock concentration (final ~1000-fold dilution): 10 mM)
NF-kB SEAP reporter activity (RAW-Dual [1]; agonist: LPS (TLR4) 0.1 ug/mL): 1.3
NF-kB SEAP reporter activity (RAW-Dual [1]; [4]): 0.887
NF-kB SEAP reporter activity (RAW-Dual [1]; [5]): 0.68
NF-kB SEAP reporter activity (RAW-Dual [1]; [6]): 0.601

Nc1nc(F)nc2c1ncn2C1OC(CO)C(O)C1O (centres undefined)
NF-kB SEAP reporter activity (RAW-Dual [2]; [7]): 0.92
NF-kB SEAP reporter activity (RAW-Dual [2]; [8]): 0.844

Nc1nc(F)nc2c1ncn2C1OC(CO)C(O)C1O (centres undefined) (library stock concentration (final ~1000-fold dilution): 10 mM)
NF-kB SEAP reporter activity (RAW-Dual [1]; agonist: LPS (TLR4) 0.1 ug/mL): 1.1
NF-kB SEAP reporter activity (RAW-Dual [1]; [4]): 1.03
NF-kB SEAP reporter activity (RAW-Dual [1]; [5]): 1.06
NF-kB SEAP reporter activity (RAW-Dual [1]; [6]): 1.22

CC(C)CC(NC(=O)C(CCc1ccccc1)NC(=O)CN1CCOCC1)C(=O)NC(Cc1ccccc1)C(=O)NC(CC(C)C)C(=O)C1(C)CO1 (centres undefined) (library stock concentration (final ~1000-fold dilution): 10 mM)
NF-kB SEAP reporter activity (RAW-Dual [1]; agonist: LPS (TLR4) 0.1 ug/mL): 0.318
NF-kB SEAP reporter activity (RAW-Dual [1]; [4]): 1.18
NF-kB SEAP reporter activity (RAW-Dual [1]; [5]): 0.683
NF-kB SEAP reporter activity (RAW-Dual [1]; [6]): 0.456

CC(C)CC(NC(=O)C(CCc1ccccc1)NC(=O)CN1CCOCC1)C(=O)NC(Cc1ccccc1)C(=O)NC(CC(C)C)C(=O)C1(C)CO1 (centres undefined)
NF-kB SEAP reporter activity (RAW-Dual [2]; [7]): 2.33
NF-kB SEAP reporter activity (RAW-Dual [2]; [8]): 0.832

CCc1c(N(CC)C2CCOCC2)cc2oc(C3CCN(C(C)C)CC3)cc2c1C(=O)NCc1c(C)cc(C)[nH]c1=O (library stock concentration (final ~1000-fold dilution): 10 mM)
NF-kB SEAP reporter activity (RAW-Dual [1]; agonist: LPS (TLR4) 0.1 ug/mL): 1.13
NF-kB SEAP reporter activity (RAW-Dual [1]; [4]): 0.983
NF-kB SEAP reporter activity (RAW-Dual [1]; [5]): 1.04
NF-kB SEAP reporter activity (RAW-Dual [1]; [6]): 0.941

CCc1c(N(CC)C2CCOCC2)cc2oc(C3CCN(C(C)C)CC3)cc2c1C(=O)NCc1c(C)cc(C)[nH]c1=O
NF-kB SEAP reporter activity (RAW-Dual [2]; [7]): 1.34
NF-kB SEAP reporter activity (RAW-Dual [2]; [8]): 1.04

COCC(NC(=O)c1cnc(C)s1)C(=O)NC(COC)C(=O)NC(Cc1ccccc1)C(=O)C1(C)CO1 (centres undefined) (library stock concentration (final ~1000-fold dilution): 10 mM)
NF-kB SEAP reporter activity (RAW-Dual [1]; agonist: LPS (TLR4) 0.1 ug/mL): 0.377
NF-kB SEAP reporter activity (RAW-Dual [1]; [4]): 1.25
NF-kB SEAP reporter activity (RAW-Dual [1]; [5]): 0.279
NF-kB SEAP reporter activity (RAW-Dual [1]; [6]): 0.692

COCC(NC(=O)c1cnc(C)s1)C(=O)NC(COC)C(=O)NC(Cc1ccccc1)C(=O)C1(C)CO1 (centres undefined)
NF-kB SEAP reporter activity (RAW-Dual [2]; [7]): 2.34
NF-kB SEAP reporter activity (RAW-Dual [2]; [8]): 1.21

CC(C)(O)CNc1ncc(-c2ccnc(Nc3ccncc3)n2)c(CC2CC2)n1 (library stock concentration (final ~1000-fold dilution): 10 mM)
NF-kB SEAP reporter activity (RAW-Dual [1]; agonist: LPS (TLR4) 0.1 ug/mL): 4.13
NF-kB SEAP reporter activity (RAW-Dual [1]; [4]): 0.366
NF-kB SEAP reporter activity (RAW-Dual [1]; [5]): 0.814
NF-kB SEAP reporter activity (RAW-Dual [1]; [6]): 1.66

CC(C)(O)CNc1nc(Nc2ccnc(C(F)(F)F)c2)nc(-c2cccc(C(F)(F)F)n2)n1
NF-kB SEAP reporter activity (RAW-Dual [2]; [7]): 1.19
NF-kB SEAP reporter activity (RAW-Dual [2]; [8]): 1.28

CC(C)(O)CNc1ncc(-c2ccnc(Nc3ccnc(Cl)c3)n2)c(CC2CC2)n1 (library stock concentration (final ~1000-fold dilution): 10 mM)
NF-kB SEAP reporter activity (RAW-Dual [1]; agonist: LPS (TLR4) 0.1 ug/mL): 5.81
NF-kB SEAP reporter activity (RAW-Dual [1]; [4]): 0.935
NF-kB SEAP reporter activity (RAW-Dual [1]; [5]): 1.41
NF-kB SEAP reporter activity (RAW-Dual [1]; [6]): 1.8

Nc1ncc(-c2ccnc(Nc3ccncc3)n2)c(CC2CC2)n1 (library stock concentration (final ~1000-fold dilution): 10 mM)
NF-kB SEAP reporter activity (RAW-Dual [3]; agonist: LPS (TLR4) 0.1 ug/mL): 4.89
NF-kB SEAP reporter activity (RAW-Dual [3]; [4]): 0.424
NF-kB SEAP reporter activity (RAW-Dual [3]; [5]): 0.975
NF-kB SEAP reporter activity (RAW-Dual [3]; [6]): 1.51

CC(C)(O)CNc1ncc(-c2ccnc(Nc3ccncc3)n2)c(CC2CC2)n1
NF-kB SEAP reporter activity (RAW-Dual [2]; [7]): 0.914
NF-kB SEAP reporter activity (RAW-Dual [2]; [8]): 2.18

CC(C)(O)CNc1nc(Nc2ccnc(C(F)(F)F)c2)nc(-c2cccc(C(F)(F)F)n2)n1 (library stock concentration (final ~1000-fold dilution): 10 mM)
NF-kB SEAP reporter activity (RAW-Dual [1]; agonist: LPS (TLR4) 0.1 ug/mL): 1.51
NF-kB SEAP reporter activity (RAW-Dual [1]; [4]): 1.61
NF-kB SEAP reporter activity (RAW-Dual [1]; [5]): 1.09
NF-kB SEAP reporter activity (RAW-Dual [1]; [6]): 1.59

COc1cc(N2CCN(C)CC2)ccc1Nc1nccc(-c2cn(C)c3cnccc23)n1 (library stock concentration (final ~1000-fold dilution): 10 mM)
NF-kB SEAP reporter activity (RAW-Dual [1]; agonist: LPS (TLR4) 0.1 ug/mL): 1.02
NF-kB SEAP reporter activity (RAW-Dual [1]; [4]): 0.192
NF-kB SEAP reporter activity (RAW-Dual [1]; [5]): 1.14
NF-kB SEAP reporter activity (RAW-Dual [1]; [6]): 1.44

Nc1ncc(-c2ccnc(Nc3ccncc3)n2)c(CC2CC2)n1
NF-kB SEAP reporter activity (RAW-Dual [2]; cytotoxicity flag (confluency mask): cytotoxic (confluency <70% of control), agonist: Imiquimod (TLR7) […]): 0.641
NF-kB SEAP reporter activity (RAW-Dual [2]; cytotoxicity flag (confluency mask): cytotoxic (confluency <70% of control), agonist: MPLA (TLR4) […]): 2.13
